TDP1 inh – blocks human tyrosyl-DNA phosphodiesterase 1; recombinant TDP1, AlphaScreen DNA substrate cleavage; Potency, µM (top dose mostly 130 µM), without a hit: at the highest dose activity change, negative = inhibition, most hits filed as inhibitors; 350,000 compounds, 0.28% hits; AID 485290; also: potency is read from the fitted curve at half-maximal effect; nearly all actives have a fitted effect of over 40% in size
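Recombinant E. coli-expressed Tdp1 (1 nM) preincubated with compound 15 min at RT, then 5'-biotin/3'-phosphotyrosine-FITC DNA substrate (15 nM) added for 5 min. AlphaScreen beads (10 ug/ml) added, 10 min RT; tyrosine-FITC cleavage read as signal loss.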
DT40 TDP1 CPT – growth inhibition of DT40 Tdp1-/-;hTDP1 cells with camptothecin (screen for TDP1 inhibitors); AID 686979; chicken DT40 Tdp1-/-;hTDP1 cells + 20 nM CPT, ATP luminescence, 48 h; 420,000 compounds, 12% hits; Potency, µM (highest dose often 46.2 µM), for the others: at the highest dose activity change, negative = growth inhibition, most hits filed as inhibitors; also: potency is read from the fitted curve at half-maximal effect; nearly all actives have a fitted effect of over 55% in size
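Chicken DT40 Tdp1-/- cells complemented with human TDP1, 400 cells/well, exposed to compounds plus 20 nM camptothecin for at least 48 h at 37 C; viability read as ATP content by CellTiter-Glo luminescence.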
Six1-Eya2 inh – blocks human Six1 binding to Eya2; Q15475+O00167; AlphaScreen GST-Six1/His-Eya2 binding, biochemical; stronger effect = lower value; activity change, % (test concentration not listed); 360,000 compounds, 0.56% hits; in the data active = activity change below about -65%; inconclusive = mostly about -30% to -63%
Target sequence (O00167 whole entry, looked up): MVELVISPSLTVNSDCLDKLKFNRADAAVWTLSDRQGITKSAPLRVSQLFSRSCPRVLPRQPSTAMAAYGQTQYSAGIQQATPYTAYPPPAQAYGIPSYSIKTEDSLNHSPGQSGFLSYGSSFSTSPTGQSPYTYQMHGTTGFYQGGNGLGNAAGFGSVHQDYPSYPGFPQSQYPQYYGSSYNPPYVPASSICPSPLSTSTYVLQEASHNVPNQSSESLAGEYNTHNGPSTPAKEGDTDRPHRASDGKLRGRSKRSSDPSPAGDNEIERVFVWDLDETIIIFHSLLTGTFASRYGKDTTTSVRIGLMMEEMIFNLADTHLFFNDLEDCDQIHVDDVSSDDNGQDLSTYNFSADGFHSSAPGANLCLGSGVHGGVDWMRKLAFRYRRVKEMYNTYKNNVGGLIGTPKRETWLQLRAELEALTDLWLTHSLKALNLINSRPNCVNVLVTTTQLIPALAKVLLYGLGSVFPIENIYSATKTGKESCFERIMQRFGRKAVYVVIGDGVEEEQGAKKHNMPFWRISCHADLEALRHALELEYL
Target sequence (Q15475 whole entry, looked up): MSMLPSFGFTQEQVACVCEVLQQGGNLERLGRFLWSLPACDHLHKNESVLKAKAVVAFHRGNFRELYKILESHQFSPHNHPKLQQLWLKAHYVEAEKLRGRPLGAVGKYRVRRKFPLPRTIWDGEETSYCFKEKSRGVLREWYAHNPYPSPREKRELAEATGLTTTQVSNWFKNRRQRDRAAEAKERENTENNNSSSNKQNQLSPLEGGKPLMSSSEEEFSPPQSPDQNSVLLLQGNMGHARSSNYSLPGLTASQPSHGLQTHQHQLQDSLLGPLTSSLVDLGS
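GST-Six1 + His-Eya2 (5X stock: 250/500 nM); Tris pH 8.0, 300 mM NaCl, 0.05% BSA, 0.02% Tween 20; GSH donor/Ni acceptor beads; 1 h 37 °C dark; AlphaScreen readout.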
CtBP-E1A blk – blocks the CtBP interaction with E1A. AlphaScreen GST-E1A/His-CtBP binding, 1536-well; stronger effect = lower value. activity change, % (test concentration not listed). 340,000 compounds, 0.49% hits; in the data active = activity change below about -65%; inconclusive = mostly about -30% to -63%
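GST-E1A and His-tagged CtBP (125 nM each as 5X stock) were preincubated with pin-transferred compound for 2 h at 37 °C in the dark, then glutathione donor and nickel acceptor beads were added for 1 h before AlphaScreen reading.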
DT40 TDP1 no CPT – qHTS for Inhibitors of human tyrosyl-DNA phosphodiesterase 1 (TDP1): qHTS in cells in absence of CPT; DT40 Tdp1-/- hTDP1 cells, no CPT, ATP luminescence, 48 h; Potency, µM (doses to about 46.2 µM), inactives show at the highest dose activity change, negative = growth inhibition, actives largely listed as inhibitors; 420,000 compounds, 15% hits; AID 686978, 2013; also: potency is read from the fitted curve at half-maximal effect; nearly all actives have a fitted effect of over 55% in size
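Chicken DT40 Tdp1-/- cells complemented with human TDP1, screened without camptothecin (DMSO vehicle only), 400 cells/well. Compounds pin-transferred, cells incubated at 37 °C for at least 48 hr. Growth read as ATP-dependent luminescence (CellTiter-Glo, 30 min at RT).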
IL-1B inflam inh – blocks inflammasome-driven IL-1 beta release; AID 743279; 360,000 compounds, 4.7% hits; THP-1 LPS/ATP IL-1B secretion, AlphaLISA, 16 h; stronger effect = lower value; activity change, % at 57.5 µM; in the data active = activity change below about -50%; inconclusive = mostly about -30% to -49%
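THP-1 cells pretreated 1 hr with compounds (up to 57.5 uM final), then stimulated with LPS (250 ng/mL final) plus ATP (1.25 mM final); secreted IL-1B measured by AlphaLISA after 16 hr, decreased signal indicating inhibition.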
* = called active by the depositor; ? = inconclusive; . = no result given; ! = not confirmed by another sample; [ ] = remark or other dose. Compounds with a hit are over-represented: about 18% of the library has one in this group of screens. Unless noted, calls follow the shape of the dose curve; as a rule, active = well fitted curve in the direction sought with a large enough effect; inconclusive = small, poorly fitted or top-dose-only effect, or another doubt; inactive = no such curve, though single readings can be large; an effect the other way counts as inactive or inconclusive. % is scaled to controls: 0 for no effect and ±100 for the full control effect.

SMILES | TDP1 inh | DT40 TDP1 CPT | Six1-Eya2 inh | CtBP-E1A blk | DT40 TDP1 no CPT | IL-1B inflam inh
Cc1ccc(C(C)C)c(OCC(=O)Nc2ccc(C(=O)OC3CCCCC3)cc2)c1 | -1.3%[12.3 µM] | ? | . | . | ? | .
CC1CCCCC1NC(=O)CO/N=C/c1ccccc1OC(F)F (stereo not drawn) | -1.1% | 20.0% | 2.2 | 4.1 | -23.3% | 3.0
Cc1cccc(Oc2cc(N)cc([N+](=O)[O-])c2)c1 | 2.0% | ? | 0.1 | -2.4 | -26.9% | -4.4
Cc1cc(N2CCN(C(=O)c3ccco3)CC2)n2nc(C)c(-c3ccc(Cl)cc3)c2n1 | 4.8% | . | . | . | . | .
COc1ccc(C(=O)COC(=O)c2ccc(Cl)nc2)cc1OC | -5.5% | 6.3% | -1.2 | -2.1 | -3.7% | -4.5
COc1ccc(C(=O)COC(=O)c2ccc(Cl)nc2)c(OC)c1 | 50.1µM* | 0.2% | 2.5 | 9.0 | -17.5% | 0.2
O=C1NC[C@H](Cc2ccc(O)cc2)N(C[C@@H]2CCCN2C[C@H](Cc2ccccc2)N2C[C@H](Cc3ccc(O)cc3)N(CC3CCCCC3)C(=O)C2=O)C1=O | . | ? | -17.1 | -14.1 | ? | -1.1
CCOC(=O)c1cccc(Nc2c3c(nc4ccccc24)CCC3)c1 | 4.7% | ? | . | . | 13µM* | .
COc1ccc(OC)c(-c2csc(NC(=O)CN3C(=O)C4CCCCC4C3=O)n2)c1 (stereo not drawn) | 1.7% | -25.3% | 12.0 | 1.7 | -15.5% | -56.1*
O=C(Nc1ccc(N2CCOCC2)c(Cl)c1)c1cccc(F)c1 | 9.8% | -24.6% | 5.6 | -1.2 | ? | -54.5*
N#Cc1ccc(N2CCc3ccccc3C2)c([N+](=O)[O-])c1 | 5.6% | -13.3% | -9.2 | 0.0 | 23.1µM* | -27.8
Cc1ccc2c(=O)cc(C(=O)Nc3ccc(S(=O)(=O)Nc4ncccn4)cc3)oc2c1C | 2.5% | ? | . | . | ? | .
Cc1cc(OCCn2cc(C(=O)c3cccs3)c3ccccc32)ccc1Cl | -3.2% | 16.4µM* | . | . | 16.4µM* | .
Cc1ccn2c(=O)cc(CSc3nnc(NC(=O)c4ccccc4Cl)s3)nc2c1 | 8.1% | -1.2% | . | . | ? | .
Cc1cccc(NC(=O)C2CCCN2S(=O)(=O)c2ccc3nc(-c4ccccc4)[nH]c3c2)c1 (stereo not drawn) | 2.6% | ? | . | . | 18.4µM* | .
Cc1ccc(C2C(C#N)=C(N)Oc3n[nH]c(-c4cccnc4)c32)o1 (stereo not drawn) | 4.9% | -19.6% | -4.9 | 4.0 | -1.5% | 6.0
O=C1c2ccccc2C(=O)C1c1cc2ccccc2cn1 | -18.2% | 1.78µM* | . | . | 7.08µM* | .
COc1c(C)cccc1C(=O)Nc1ccc(N2CCOCC2)c(Cl)c1 | 5.1% | ? | -9.2 | -0.1 | ? | -69.2*
CN1CCN(C(=O)CCN2C(=O)/C(=C\c3ccc(F)cc3)SC2=S)CC1 | 5.3% | 18.4µM* | 3.1 | 9.7 | 14.6µM* | -99.2*
COc1ccccc1-n1c(-c2ccccc2)c[n+]2c1CCc1ccccc1-2 | 5.4% | 0.326µM* | 3.6 | 3.5 | 0.013µM* | -98.8*!
CN1CCN(Cc2coc3c(Cl)cc(Cl)cc3c2=O)CC1 | . | -7.1% | 0.7 | . | -22.1% | -12.2
CCOC(=O)N1CCc2c(sc3c2c(=O)n(CCc2ccccc2)c(=O)n3Cc2ccc(C)cc2C)C1 | 6.4% | ? | . | . | 23.1µM* | .
COc1ccc(C(C)(C)C)cc1NC(=O)c1cncc(Br)c1 | -1.9% | ? | 3.3 | 1.4 | 18.4µM* | -22.1
Cc1ccc(C(=O)N(CCc2ccccc2)Cc2ccccc2)cc1S(=O)(=O)N1CCCCC1 | 5.2% | ? | -7.8 | 7.6 | 18.4µM* | -16.2
CC1=C(C(=O)NCc2ccc(Cl)cc2)C2(CCCCC2)OC1=O | 0.0% | ? | . | . | -25.5% | .
SMILES | TDP1 inh | DT40 TDP1 CPT | Six1-Eya2 inh | CtBP-E1A blk | DT40 TDP1 no CPT | IL-1B inflam inh
COP(=O)(OC)c1nc(-c2cccc3ccccc23)oc1NCc1ccccc1 | -1.4% | 16.4µM* | 15.0 | 33.0 | 18.4µM* | -22.5
CCN(CC(=O)Nc1ccc2c(c1)OCO2)Cc1nc2ccccc2c(=O)[nH]1 | 7.2% | ? | -11.2 | -11.8 | ? | -4.5
Cc1[nH]nc2c1C(c1cn[nH]c1-c1ccc(F)cc1)C(C#N)=C(N)O2 (stereo not drawn) | 3.8% | ? | 8.6 | -9.4 | ? | -80.4*
Cc1cc(C)n(-c2ccc(C(=O)OCC(=O)Nc3cc(S(C)(=O)=O)ccc3Cl)cc2)n1 | -1.7% | -16.3% | -1.0 | 3.1 | 6.4% | 3.6
Cc1ccccc1NC(=O)/C(=C/c1ccccc1)c1ccccc1 | -2.5% | 20.6µM* | 15.7 | 2.8 | 11.6µM* | 1.4
CCOC(=O)c1[nH]c2ccc(C)cc2c1N | 2.5% | ? | -4.4 | -4.6 | ? | 17.3
CCC(CC)C(=O)NC12CC3CC(CC(C3)C1)C2 | 2.2% | -2.1% | -1.2 | 0.2 | -20.2% | -3.1
CC(=O)Nc1cc(-c2cccc(N)c2)cn2c(-c3ccccc3)cnc12 | . | 18.4µM* | -10.9 | -13.4 | ? | -3.7
Cc1cc(C(=O)N2CCN(c3ncccn3)CC2)c(C)o1 | 0.0% | 13µM* | 0.8 | -1.1 | 23.1µM* | -10.7
O=C(CCN1C(=O)/C(=C/c2ccc(F)cc2)SC1=S)Nc1cccnc1 | 1.1% | 2.5% | 17.5 | -5.5 | -6.5% | -18.7
O=C(c1ccc(F)cc1F)N1CCCC(c2nc(-c3ccc(F)cc3)no2)C1 (stereo not drawn) | 5.4% | ? | -3.5 | 0.0 | 18.4µM* | -21.3
Fc1ccc2[nH]c3c(N4CCN(c5ccccc5)CC4)ncnc3c2c1 | 12.2% | 5.17µM* | ? | ? | 4.61µM* | -55.4*
Cc1onc(-c2ccccc2)c1C(=O)N/N=C/c1cc2c(cc1Br)OCO2 | 2.5% | ? | -6.0 | 0.4 | 25.9µM* | -14.0
Cc1nc(SCC(=O)N2CCN(C(=O)c3ccco3)CC2)c2c(C)c(C)sc2n1 | 2.1% | ? | 1.8 | 3.0 | ? | -21.5
